In all, about 410,000 compounds went through this assay and about 5,100 (1.2%) were called active. Roughly 8% stayed inconclusive and do not appear here. Calls come from the whole dose curve; tested in HEK293T cells. Shown is part of a subset that was picked to be rich in actives. A call without a number means that no potency is given here.
Assay: High Throughput Screening for Foot and Mouth Disease Virus Antivirals; note: read-out not given here; nearly all actives have a fitted effect of over 45% in size
Details: FMDV antiviral cell-based qHTS; series mostly up to 57.9 µM
Potency is the fitted concentration of half-maximal effect.

Structure (SMILES)	Potency
Cc1cccc(Cc2c(C)nc3nc(SCc4ccccc4Cl)nn3c2C)c1	inactive
CCOc1ccc(C(=O)c2cn(Cc3ccc(F)cc3)c3ccc(F)cc3c2=O)cc1	inactive
O=C(Nc1ccc2nc(SCCOc3ccccc3Cl)sc2c1)c1ccco1	inactive
Cc1ccn2c(c1)nc(=O)c1cc(S(=O)(=O)N3CCC(C)CC3)ccc12	11.2 µM (active)
CCc1nc(C)cn1S(=O)(=O)c1cc([N+](=O)[O-])ccc1Cl	20 µM (active)
Cn1cc(-c2nc3cnc(N4CCNCC4)nc3n(CCC#N)c2=O)c2ccccc21	inactive
COc1ccc(CCNc2ncnc3sc(C(=O)N4CCCC4)c(C)c23)cc1OC	inactive
COc1cccc(CNC(=O)Cc2csc3nc(-c4ccccc4)cn23)c1	inactive
CCOC(=O)Cc1ccc(NC(=O)Nc2c[nH]c(=O)[nH]c2=O)cc1	inactive
CS(=O)(=O)N1CCC2(CC1)CN(Cc1cc(C(F)(F)F)cc(C(F)(F)F)c1)C2	inactive
CCOc1ccccc1N(CC)C(=O)Nc1cn(C)c(=O)c2ccccc12	inactive
CO[C@H]1C=CO[C@@]2(C)Oc3c(C)c(O)c4c(O)c(c(/C=N/N5CCN(C)CC5)c(O)c4c3C2=O)NC(=O)/C(C)=C\C=C[C@H](C)[C@H](O)[C@@H](C)[C@@H](O)[C@@H](C)[C@H](OC(C)=O)[C@@H]1C	inactive
CN(C)CCc1c[nH]c2ccc(Cn3cncn3)cc12	inactive
O=C1CCN(Cc2ccc(-c3ccccc3)cc2)CCN1Cc1ccccn1	inactive
CCOc1cccc2sc(N3CCN(C(=O)C4CC4)CC3)nc12	inactive
CCCNc1ncnc2c1c(-c1ccccc1)cn2-c1ccc(OCC)cc1	inactive
COc1cc(/C=C/C(=O)N2CCc3ccccc3C2)cc(OC)c1OC	inactive
C/C=C/c1ccc(OCC(=O)OCC(=O)Nc2c(C)nn(-c3ccccc3)c2C)c(OC)c1	inactive
COc1cc(NC(=O)Cn2c(=O)n(Cc3ccco3)c(=O)c3oc4ccccc4c32)cc(OC)c1	inactive
Cc1ccc(NC(=O)c2cnc(SCC(=O)NCC3CCCO3)n(C)c2=O)cc1 (configuration not stated)	25.1 µM (active)
CC(=O)N1CCN(Cc2cc(=O)oc3cc(C)ccc23)CC1	inactive
Cn1c(=O)c2c(nc(NCCc3ccccc3)n2Cc2ccccc2Br)n(C)c1=O	inactive
CCCCOC(=O)CNc1nnc(SCC(=O)OCC)[nH]c1=O	39.8 µM (active)
CCn1cc(CN2CCC(C(=O)Nc3cccc(-c4cccc(Cl)c4)c3)CC2)cn1	inactive
O=C1/C(=C\c2ccc([N+](=O)[O-])cc2)CS(=O)(=O)C/C1=C/c1ccc([N+](=O)[O-])cc1	2.24 µM (active)
CCC(C(=O)Nc1cccc(-c2nc3cccnc3s2)c1C)c1ccccc1 (configuration not stated)	inactive

Structure (SMILES)	Potency
COc1ccc(CNC(=O)COc2ccccc2C(=O)c2cnn(-c3ccccc3)c2)cc1OC	inactive
CC(C)CCn1c(CN(C)Cc2ccccc2)nc2c1c(=O)n(C)c(=O)n2C	39.8 µM (active)
C#CCCCCCCCCCCCCCCCC(=O)O	inactive
COc1ccc(C(=O)Nc2ccccc2C(=O)N/N=C/c2ccc(O)c(OC)c2)cc1	3.98 µM (active)
COc1ccc(Nc2ncc(C(=O)Nc3cc(C)ccc3OC)c3ccccc23)cc1	inactive
O=C(CCl)N(Cc1cccc([N+](=O)[O-])c1)c1cccc(Cl)c1	28.2 µM (active)
COc1ccc(CCNC(=O)c2nnc(CS(=O)(=O)c3ccccc3)o2)cc1OC	inactive
CCSc1ncc(Cl)c(C(=O)Nc2c(C(=O)c3ccccc3)oc3ccccc23)n1	inactive
O=C1NC(=O)N(CCc2ccc(F)cc2)C(=O)/C1=C/C=C/c1ccccc1	10 µM (active)
CC(C)=CCC/C(C)=C/CC/C(C)=C/CC/C(C)=C/CO	inactive
CCOC(=O)c1c(S(=O)(=O)N2CCCC(C(=O)NCc3cccc(C)c3)C2)c(C)n(C)c1C (configuration not stated)	inactive
COc1ccccc1CNc1ncnc2ccc(-c3ccc4c(c3)OCO4)cc12	inactive
Cc1ccc(-c2ccc(C(=O)N3CCc4nnc(CNC(=O)c5ccccc5)n4CC3)cc2)cc1	inactive
CCC1CN(CCNC(=O)c2cccc(C)n2)Cc2cc(OC)ccc2O1 (configuration not stated)	inactive
CC(=O)Nc1cccc(OCC(=O)/C=C2\N(C)c3ccccc3C2(C)C)c1	25.1 µM (active)
CN(C)S(=O)(=O)c1ccc(NC(=O)COC(=O)Cn2[nH]c(=O)c3ccccc3c2=O)cc1	inactive
COc1ccc(CC(=O)Nc2nnc3n2CCS3)cc1OC	inactive
CCn1c(=O)c2ccccc2n(CC(=O)N2CCCc3ccccc32)c1=O	inactive
Cc1noc(C)c1-c1nc(Nc2ccccc2)c2ccccc2n1	inactive
CCNC(=O)Cn1nc(C)n2c(cc3c(OC)cccc32)c1=O	inactive
O=C(O)C[C@@H]1NC(=O)[C@H](Cc2ccccc2)NC1=O	inactive
N#C/C=C/N1CCN(Cc2ccc3c(c2)OCO3)CC1	inactive
COc1ccc(C)cc1-n1c(-c2ccc(C)cc2)cc2c1CC(C)(C)CC2=O	inactive
CCn1c(C)c(C)c2cc(C(=O)N3CCN(c4cccc(C)c4C)CC3)ccc21	inactive
Cc1ccc(-c2ccnc(-n3ncc(C(=O)N(C)Cc4cccc5ncccc45)c3C3CC3)n2)o1	inactive
O=C(NCc1ccc(F)cc1)C1CCN(C(=O)Nc2ccc(F)cc2)CC1	inactive

Structure (SMILES)	Potency
COc1ccc(-c2ccc(Nc3ccc(S(=O)(=O)N4CCCC4)cc3)nn2)cc1OC	14.1 µM (active)
CCc1ccc(C(=O)NNC(=O)C2CCN(c3ncnc4sc(C)c(C)c34)CC2)cc1	31.6 µM (active)
COc1ccc(-c2nc3ccccc3s2)cc1NC(=O)COc1ccccc1C	inactive
CCc1nn(CCCC(=O)NCc2ccccc2OC)c(=O)c2cc3occc3n12	inactive
Cc1c(-c2cccc(NC(=O)C(C)(C)C)c2)nc2ncccn12	inactive
Cc1ccc(C(=O)NNC(=O)OC(C)(C)C)c(Cl)c1	inactive
CCOC(=O)c1cc2c(=O)n3ccccc3nc2n(CCCOC)c1=NC(=O)C(C)(C)Oc1ccc(Cl)cc1	inactive
CC1CCN(S(=O)(=O)c2ccc3c(ccn3CC(=O)O)c2)CC1	inactive
COC(=O)N1CCC2(CCCN(c3ccncc3)C2)CC1	inactive
COc1ccc(Cc2nc3ccc(C(=O)NCc4ccccc4C)cc3o2)cc1	inactive
CCc1cnc2c(c1SCC(=O)c1ccccc1)c(=O)n(C)c(=O)n2C	inactive
Cc1ccc2nc(CNC(=O)c3ccccc3)[nH]c2c1	inactive
Cc1ccc(S(=O)(=O)N2CCCc3cc(NS(=O)(=O)c4cc(C)ccc4C)ccc32)cc1	inactive
O=C(O)CCn1cc(/C=C/C(=O)c2ccc(Cl)cc2)c(-c2cccc(Br)c2)n1	25.1 µM (active)
CC(C)(C)OC(=O)N[C@H](C(=O)OC(C)(C)C)c1ccc(Br)cc1	inactive
Cn1cc(-c2nc3cncnc3n(-c3ccccc3)c2=O)c2ccccc21	inactive
COC(=O)CCNc1ccc2c(c1)OCCO2	11.2 µM (active)
Cc1ccc(CC2(O)CCN(CCOc3ccc(O)cc3)CC2)cc1	inactive
CC(=O)OC1CCC2(O)CC1(C)CCC1C2CC1(C)C (configuration not stated)	inactive
CCOc1ccc(NC(=O)C(C)N2C(=O)c3ccccc3C2=O)cc1 (configuration not stated)	inactive
COc1ccc(NC(=O)N2CC3(CCN(C(C)=O)CC3)C2)cc1	inactive
CCCc1[nH]nc2c1C(c1ccc(Br)s1)C(C#N)=C(N)O2 (configuration not stated)	25.1 µM (active)
C=CCOc1ccc(/C=C2\SC(=S)N(CCC(=O)O)C2=O)cc1	1 µM (active)
COc1ccc(-c2cc(-c3ccccc3)nc3c2COc2ccc(Cl)cc2-3)cc1	inactive
CSc1ncnc2c1ncn2CC(=O)C1CCC2C3CCC4=CC(=O)CCC4(C)C3CCC12C (configuration not stated)	11.2 µM (active)
O=c1cc(CN2CCN(S(=O)(=O)/C=C/c3ccccc3)CC2)c2ccc(O)cc2o1	inactive

Structure (SMILES)	Potency
NCCCNCCCCN(CCCN)/[N+]([O-])=N/O	inactive
CCC(=O)Nc1ccc2nc(SCC(=O)N3CCc4ccccc43)sc2c1	inactive
CC(=O)Nc1ccc(C(=O)NNC(=O)CCCCC(=O)NNC(=O)c2ccc(NC(C)=O)cc2)cc1	inactive
CC(C)CCOc1ccc(C(=O)C[N+]2(C)CCOCC2)cc1	inactive
CCCn1ccc2c(OCC(=O)NCc3ccc(F)cc3)cccc2c1=O	inactive
CC(=O)Nc1ccc(C(=O)Nc2nc(-c3cc(C)n(Cc4ccccc4)c3C)cs2)cc1	22.4 µM (active)
Cc1occc1C(=O)Nc1cccc(S(=O)(=O)N2CCOCC2)c1	inactive
CCOc1ccccc1C(=O)NCC(c1ccc(N(C)C)cc1)N1CCCC1 (configuration not stated)	inactive
CCC1(C2CCN(C(=O)c3cccc(F)c3F)CC2)NC(=O)N(CCc2scnc2C)C1=O (configuration not stated)	inactive
CC(=O)N(CN1C(=O)C2C3C=CC(C3)C2C1=O)c1cccc(Cl)c1 (configuration not stated)	inactive
CCc1ccc(-n2nnc(-c3nc(-c4ccccc4)no3)c2C)cc1	inactive
CCOC(=O)C1CCN(C(=O)Nc2cccc(OC)c2)CC1	inactive
O=C(O)c1cc(S(=O)(=O)N(Cc2ccccc2)c2ccccc2)ccc1Cl	inactive
Cc1ccc(C(=O)Nc2ccc(OCc3cc(=O)n4c(C)csc4n3)cc2)cc1	inactive
CCOc1ccc(C)cc1S(=O)(=O)NC1CCCCCC1	inactive
Cc1ccc(C(=O)Nc2cccc(-c3nc(CNC(=O)c4ccccc4-n4cccn4)c(C)o3)c2)s1	inactive
CCCCCCCCCCOC(=O)Cn1c(COc2cccc(OC)c2)[n+](C)c2ccccc21	28.2 µM (active)
Nc1ncn(C2OC(CO)C(O)C2O)c(=O)n1 (configuration not stated)	inactive
COc1ccc(CN2CCC3(CCC(CNC(=O)c4ccco4)O3)CC2)cc1OC (configuration not stated)	inactive
Cc1nc2cnc(Nc3ccccc3)nc2n(Cc2ccc(F)cc2)c1=O	inactive
Fc1ccc(-c2csc(-c3ccc(C4SCCS4)cc3)n2)cc1F	inactive
CCc1cc2c(SCC(=O)Nc3ncc(Cl)c(C)c3Cl)ncnc2s1	inactive
Cc1ncc2c(c1CNS(=O)(=O)N(C)C)CCN(C(=O)c1ccccc1F)C2	inactive
Cc1ccc(-c2nc(C#N)c(NCCCn3ccnc3)o2)cc1	inactive
